# Assay results published in PubChem BioAssay.
# The list shows a part of the results. Values without a mark were called inactive. Calls of active or inactive are those of the source.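 The calls were made as follows, unless noted: active = mean inhibition above a cutoff equal to the average over all tested compounds plus one standard deviation (cut at about 70% in these data); inactive = the rest.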
# Legend:
# [1] = molecular target: Photoreceptor-specific nuclear receptor (Homo sapiens) (UniProt Q9Y5X4); assay: NR2E3 agonist confirmation in cells, cell-based, luminescence, CHO-S two-hybrid (AID 624378;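 active = average inhibition above a cutoff equal to the mean inhibition of all tested compounds plus one SD, cut at about 70% in these data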;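 also: 0% = DMSO in NR2E3 cells and 100% = DMSO in cells lacking NR2E3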); settings: CHO-S mammalian two-hybrid NR2E3-NCOR, luciferase luminescence; at 3.98 µM; hits give high values
# [2] = GAL4-VP16 reporter modulators, confirmation, counter-screen for NR2E3 agonist project, cell-based, luminescence, CHO-S, high throughput (AID 624379); settings: CHO-S GAL4-VP16 luciferase reporter, at 3.98 µM, hits give high values;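 also: luciferase from a UAS reporter driven by GAL4-VP16 transactivation; 0% = DMSO with VP16-transfected cells and 100% = DMSO with cells lacking VP16; higher means less reporter light so more repression of VP16 activity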
# [3] = Gal4-VP16 luciferase reporter inhibitors, counter-screen for COUP-TFII antagonist project, cell-based, luminescence, HEK293 (AID 687007; in the data active = inhibition above about 13%); settings: at 8.5 µM, hits give high values
# [4] = molecular target: COUP transcription factor 2 (Homo sapiens) (UniProt P24468); assay: NR2F2 transcriptional activity inhibitors, confirmation, cell-based, luciferase reporter, HEK293, triplicate (AID 687008;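 active = mean inhibition over three repeats above a set limit taken from the earlier primary screen, cut at about 38% in these data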;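 also: 100% = cells given the luciferase reporter alone without the COUP-TF2 vector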); settings: HEK293 NGFI-A luciferase reporter, luminescence; at 8.5 µM; hits give high values
# [5] = growth loss of phage-infected RecBCD+ E. coli, confirmation, RecBCD inhibitor project, absorbance, E. coli V66, T4 gene 2 phage (AID 651982;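 active = mean inhibition over triplicates exceeding the hit threshold derived in the original primary screen, cut at about 11% in these data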); settings: E. coli V66 + T4 2- phage, growth OD; at 11.9 µM; hits give high values
# [6] = E. coli viability inhibition, counter-screen for RecBCD inhibitor project, absorbance, high throughput (AID 651983; in the data active = inhibition above about 20%;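 also: E. coli strain V66 grown with compound alone and no phage infection; 0% = bacteria with DMSO vehicle only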); settings: absorbance (OD) growth, at 11.9 µM, hits give high values
# [7] = growth loss of phage-infected AddAB-carrying E. coli, confirmation, counter-screen for RecBCD inhibitor project, absorbance, E. coli V3065, T4 phage (AID 651984;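 active = mean inhibition above the solvent-only control wells' mean plus 3 SD, cut at about 22% in these data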;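 also: higher means less bacterial growth from phage killing when AddAB is blocked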); settings: E. coli expressing H. pylori AddAB + T4 phage, OD growth; at 11.9 µM; hits give high values; gene 2 mutant T4, recBCD-deleted host
# Chain of Photoreceptor-specific nuclear receptor (Homo sapiens) (Q9Y5X4 whole entry, looked up, the tested form may be a part): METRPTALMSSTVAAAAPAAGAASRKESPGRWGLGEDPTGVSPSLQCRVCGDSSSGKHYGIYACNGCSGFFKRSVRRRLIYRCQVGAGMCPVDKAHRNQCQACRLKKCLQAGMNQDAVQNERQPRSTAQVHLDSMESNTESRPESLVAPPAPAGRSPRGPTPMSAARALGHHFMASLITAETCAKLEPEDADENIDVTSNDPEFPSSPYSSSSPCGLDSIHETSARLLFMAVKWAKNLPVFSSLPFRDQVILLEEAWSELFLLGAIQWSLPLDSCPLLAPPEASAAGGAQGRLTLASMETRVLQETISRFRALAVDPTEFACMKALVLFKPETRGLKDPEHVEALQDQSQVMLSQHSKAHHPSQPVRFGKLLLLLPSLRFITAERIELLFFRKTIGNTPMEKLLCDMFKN
# Chain of COUP transcription factor 2 (Homo sapiens) (P24468 whole entry, looked up): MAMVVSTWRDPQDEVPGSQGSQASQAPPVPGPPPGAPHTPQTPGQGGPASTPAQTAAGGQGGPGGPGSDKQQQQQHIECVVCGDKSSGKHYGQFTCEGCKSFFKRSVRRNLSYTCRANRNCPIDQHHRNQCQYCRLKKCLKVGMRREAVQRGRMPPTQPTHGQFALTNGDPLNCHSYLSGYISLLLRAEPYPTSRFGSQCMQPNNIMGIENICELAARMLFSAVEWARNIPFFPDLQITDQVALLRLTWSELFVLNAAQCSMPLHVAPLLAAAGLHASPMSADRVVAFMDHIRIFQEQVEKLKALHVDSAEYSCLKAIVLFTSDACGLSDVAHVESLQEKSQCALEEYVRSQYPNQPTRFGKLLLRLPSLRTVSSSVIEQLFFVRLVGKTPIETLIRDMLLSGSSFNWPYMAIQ
smiles,measurement,setting,value
S=C(NN=Cc1ccccn1)Nc1ccccn1,inhibition,[1],79.5% (active)
same,inhibition,[2],14.3%
COc1cccc(CNc2nc(NCc3ccccc3OC)nc3ccsc23)c1,inhibition,[1],82% (active)
same,inhibition,[2],61.6%
same,inhibition,[3],2.96%
same,inhibition,[4],18.9%
O=C(/C=C/c1ccc([N+](=O)[O-])o1)NNC(=O)c1ccc(F)cc1,inhibition,[1],83.5% (active)
same,inhibition,[2],18.6%
same,inhibition,[5],27.6% (active)
same,inhibition,[6],44.5% (active)
same,inhibition,[7],104% (active)
CCn1c(CNC(=O)c2cc(OC)c(OC)c(OC)c2)cc2cc(C)ccc21,inhibition,[1],85.2% (active)
same,inhibition,[2],71% (active)
same,inhibition,[3],4.19%
same,inhibition,[4],15.9%
C/C(=N\NC(=S)NCc1ccccc1)c1ccc(Cl)cc1,inhibition,[1],-1.78%
same,inhibition,[2],-14.2%
COC(=O)c1sccc1NC(=O)CSc1ccccc1NS(=O)(=O)c1cc(Cl)ccc1Cl,inhibition,[1],84% (active)
same,inhibition,[2],74.7% (active)
